Measurements: PubChem BioAssay (NCI)
Compounds without any hit were thinned out: in the full panel of roughly 79,000, 15% have a hit. Unmarked numbers belong to inactive results. Active and inactive are the calls of the source. No stated cut-off is given here; in the data, active means growth inhibition above about 70%; inactive means the rest.

Test: NCI Yeast Anticancer Drug Screen. Data for the rad50 strain (AID 155);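 further: 0% = growth of vehicle-only cultures of the same strain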
Settings: S. cerevisiae rad50 strain growth inhibition, stronger effect = higher value
Method: Growth inhibition of yeast strains with defined genetic alterations is measured as a screen for potential anti-cancer activity. Selected strains with alterations in DNA damage repair or cell cycle control were exposed to compounds and growth inhibition was measured relative to vehicle treated controls. The strain used in this assay is rad50

[1] = at 5.0 µM (retest, dose inferred, filed as 0.5)
[2] = at 50.0 µM (retest, dose inferred, filed as 5.0)

## CCc1cc(CC)c(-c2ccco2)c(COC(=O)NC)c1
[1]
  growth inhibition: -1%
[2]
  growth inhibition: 68%
At 50.0 µM
  growth inhibition: 95.4% (active)

## Cc1cc(NC(=S)SCc2ccc(F)cc2)c([N+](=O)[O-])cc1C
[1]
  growth inhibition: 57%
[2]
  growth inhibition: 98% (active)
At 50.0 µM
  growth inhibition: 98.7% (active)

## CCOC(=O)C1=C(Nc2ccc(Cl)c(Cl)c2)OC/C1=N\NS(=O)(=O)c1ccc(C)cc1
[1]
  growth inhibition: 24%
[2]
  growth inhibition: 24%
At 50.0 µM
  growth inhibition: 17.6%

## CCCCCCCCCCCOc1cccc(N2C(N)=NC(N)=NC2(C)C)c1
[1]
  growth inhibition: 99% (active)
[2]
  growth inhibition: 91% (active)
At 50.0 µM
  growth inhibition: 98.8% (active)

## Cc1ccc(S(=O)(=O)NC(Cc2ccccc2)C(=O)CCl)cc1 (configuration not stated)
[1]
  growth inhibition: 61%
[2]
  growth inhibition: 99% (active)
At 50.0 µM
  growth inhibition: 89.9% (active)

## C=CCCCN1C(=O)C2C3c4ccccc4C(C=O)(c4ccccc43)C2C1=O (configuration not stated)
[1]
  growth inhibition: 29%
[2]
  growth inhibition: 25%
At 50.0 µM
  growth inhibition: 32.1%

## CCOC(=O)C(C=O)(C=O)c1ccccc1
[1]
  growth inhibition: 6%
[2]
  growth inhibition: 42%
At 50.0 µM
  growth inhibition: 71.5% (active)

## CC(C)c1ccc2c(c1)CC[C@H]1[C@](C)(CN)CCC[C@]21C
[1]
  growth inhibition: 3%
[2]
  growth inhibition: 98% (active)
At 50.0 µM
  growth inhibition: 98.8% (active)

## Cc1c(N=Nc2cccc(F)c2)c(-c2ccccc2)nn1C(N)=S
[1]
  growth inhibition: 14%
[2]
  growth inhibition: 97% (active)
At 50.0 µM
  growth inhibition: 99.2% (active)

## C=C(C)CCC(=C)C
[1]
  growth inhibition: 22%
[2]
  growth inhibition: 91% (active)
At 50.0 µM
  growth inhibition: 48.7%

## O=C(/C(=C/c1ccc2c(c1)OCO2)c1ccccc1)c1ccc(OCCN2CCCC2)cc1
[1]
  growth inhibition: -2%
[2]
  growth inhibition: -4%
At 50.0 µM
  growth inhibition: 34.9%

## CC(C)OC(=O)c1ccc(CCC2=CC(=O)C=CC2=O)cc1
[1]
  growth inhibition: 34%
[2]
  growth inhibition: 89% (active)
At 50.0 µM
  growth inhibition: 81.1% (active)

## CCCCCCCCC(=O)Cl
[1]
  growth inhibition: 11%
[2]
  growth inhibition: 82% (active)
At 50.0 µM
  growth inhibition: 74.4% (active)

## CSC(=S)CC(O)[C@@H]1CC2c3ccccc3C1c1ccccc12 (some centres not stated)
[1]
  growth inhibition: -5%
[2]
  growth inhibition: 94% (active)
At 50.0 µM
  growth inhibition: 76.7% (active)
